Among the data in PubChem BioAssay (Tox21) are outcome and Potency values, retold here.

Experiment [1] is described as follows: qHTS assay to identify small molecule antagonists of the glucocorticoid receptor (GR) signaling pathway - cell viability counter screen (AID 720693; note: nearly all actives have a fitted effect of over 55% in size). (In general: qHTS replaces the single test concentration by a dilution series.)
A short description of experiment [2]: qHTS assay for identifying genotoxic compounds that show differential cytotoxicity against isogenic chicken DT40 cell lines with known DNA damage response pathways - wild type cell line (AID 743012). Note: nearly all actives have a fitted effect of over 60% in size. Summed up:
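Using parental DT40 (300 cells/well), compounds delivered in DMSO incubate 40 h at 37 C/5% CO2. CellTiter-Glo reagent then stands 30 min at room temperature, and luminescence gives cell viability.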

Experiment [3] in a line: qHTS assay for identifying genotoxic compounds that show differential cytotoxicity against isogenic chicken DT40 cell lines with known DNA damage response pathways - Rev3 mutant cell line (AID 743014). Note: nearly all actives have a fitted effect of over 55% in size.
Experiment [4] in a line: qHTS assay for identifying genotoxic compounds that show differential cytotoxicity against isogenic chicken DT40 cell lines with known DNA damage response pathways - Rad54/Ku70 mutant cell line (AID 743015). Note: nearly all actives have a fitted effect of over 60% in size.
Experiment [5] is described as follows: qHTS assay to identify small molecule antagonists of the androgen receptor (AR) signaling pathway - cell viability counter screen (AID 743033; note: nearly all actives have a fitted effect of over 45% in size).
The nature of experiment [6]: qHTS assay to identify small molecule antagonists of the androgen receptor (AR) signaling pathway using the MDA cell line - cell viability counter screen (AID 743041; note: nearly all actives have a fitted effect of over 45% in size). Summed up:
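MDA-kb2 AR-luc cells (MMTV-luciferase, AR/GR responsive) treated with compounds plus R1881 agonist for 16 h at 37C. CellTiter-Fluor added at 15.5 h; fluorescence read after 30 min in the same wells.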

A short description of experiment [7]: qHTS assay to identify small molecule antagonists of the thyroid receptor (TR) signaling pathway - cell viability counter screen (AID 743064). Note: nearly all actives have a fitted effect of over 50% in size. Summed up: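 Fluorescence from CellTiter-Fluor, added after 23.5 h exposure at 37 °C, reported viability of GH3.TRE-Luc cells co-treated with compound and 1 nM T3. Measured in the same wells as the luciferase TR readout.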

The nature of experiment [8]: qHTS assay to identify small molecule antagonists of the thyroid receptor (TR) signaling pathway (AID 743065). Note: series mostly up to about 70 µM; nearly all actives have a fitted effect of over 55% in size. In outline:
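GH3.TRE-Luc rat pituitary cells (two TREs driving luciferase) were dosed with compound, then stimulated with 1 nM T3 (final) for 23.5 h at 37 C. ONE-Glo luminescence was the read-out, with CellTiter-Fluor fluorescence as the cytotoxicity counter-screen.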

In experiment [9] the test system is thyroid hormone receptor (rat, GH3 cells). Nature of the experiment: qHTS assay to identify small molecule agonists of the thyroid receptor (TR) signaling pathway (AID 743066; calls by dose curve).
Experiment [10] deals with Estrogen receptor (Homo sapiens) (UniProt P03372). Nature of the experiment: qHTS assay to identify small molecule antagonists of the estrogen receptor alpha (ER-alpha) signaling pathway (AID 743069; active = well fitted curve in the direction sought with a large enough effect in the signal ratio in the repeat runs, not every such curve was filed as active; the % refers to the signal ratio). In outline: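 HEK293 ER-alpha-UAS-bla GripTite cells, held overnight in 2% charcoal-stripped FBS, 5,000 cells/well, preincubated 4 h, then compound plus 17beta-estradiol for 18 h at 37C. Beta-lactamase read by LiveBLAzer B/G FRET substrate, 2 h at room temperature.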

A short description of experiment [11]: qHTS assay to identify small molecule antagonists of the estrogen receptor alpha (ER-alpha) signaling pathway - cell viability counter screen (AID 743074; calls by dose curve;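 note: HEK293 cells carrying ER-alpha-UAS-bla reporter stimulated with 17beta-estradiol; nearly all actives have a fitted effect of over 45% in size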).
In experiment [12] the target is Estrogen receptor (Homo sapiens) (UniProt P03372). Nature of the experiment: qHTS assay to identify small molecule agonists of the estrogen receptor alpha (ER-alpha) signaling pathway (AID 743075; calls by dose curve).
Experiment [13] has the same target. Nature of the experiment: qHTS assay to identify small molecule agonists of the estrogen receptor alpha (ER-alpha) signaling pathway using the BG1 cell line (AID 743079). Note: nearly all actives have a fitted effect of over 20% in size. Note: potency is the fitted concentration of half-maximal effect.
The nature of experiment [14]: qHTS assay to identify small molecule antagonists of the estrogen receptor alpha (ER-alpha) signaling pathway using the BG1 cell line (AID 743080; calls by dose curve;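 note: BG1 cells stimulated with 17beta-estradiol alongside compound; series mostly up to about 70 µM; nearly all actives have a fitted effect of over 25% in size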). Summed up:
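Endogenous full-length ER-alpha in BG1-Luc-4E2 cells drives a stably integrated 4×ERE luciferase gene; compounds were tested against 17beta-estradiol over 21.5 h, with luminescence and multiplexed viability fluorescence recorded.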

Experiment [15] can be described thus: qHTS assay to identify small molecule antagonists of the estrogen receptor alpha (ER-alpha) signaling pathway using the BG1 cell line - cell viability counter screen (AID 743081).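 Note: compound given together with 17beta-estradiol as the ER stimulus; series mostly up to about 70 µM; nearly all actives have a fitted effect of over 45% in size.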
A further experiment has as its target Aromatase (Homo sapiens) (UniProt P11511). Nature of the experiment: qHTS assay to identify aromatase inhibitors (AID 743083). Note: series mostly up to about 70 µM; nearly all actives have a fitted effect of over 55% in size.
Experiment [16] can be described thus: qHTS assay to identify aromatase inhibitors - cell viability counter screen (AID 743084).
For experiment [17], the target named is Androgen receptor (Homo sapiens) (UniProt P10275). Nature of the experiment: qHTS assay to identify small molecule agonists of the androgen receptor (AR) signaling pathway (AID 743036; active = well fitted activation curve with a large enough effect in the signal ratio in the repeat runs, with a control signal flat, not every such curve was filed as active; the % refers to the signal ratio). Summed up: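 Fluorescence from a beta-lactamase FRET substrate served as read-out in AR-UAS-bla GripTite HEK293 cells. Cells were treated with DMSO-dissolved compounds for 16 h at 37C, then with LiveBLAzer B/G substrate for 2 h at room temperature.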

For experiment [18] the target is unchanged. Nature of the experiment: qHTS assay to identify small molecule agonists of the androgen receptor (AR) signaling pathway using the MDA cell line (AID 743040; note: nearly all actives have a fitted effect of over 20% in size). In outline: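 MDA-kb2 breast carcinoma cells carrying MMTV-luciferase (responsive to AR and GR), plated 5 h then treated 16 h with compounds at 37C, 0% CO2. Read-out was ONE-Glo luminescence after 30 min at room temperature.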

The target is the same in experiment [19]. Nature of the experiment: qHTS assay to identify small molecule antagonists of the androgen receptor (AR) signaling pathway using the MDA cell line (AID 743042; note: nearly all actives have a fitted effect of over 55% in size). In outline:
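MDA-kb2 breast carcinoma cells carrying MMTV-luciferase (AR/GR responsive) were co-treated with compounds and the agonist R1881 for 16 h at 37C. Inhibition read as ONE-Glo luminescence; CellTiter-Fluor fluorescence measured in parallel for cytotoxicity.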

Values without a mark were called inactive. Records with an inconclusive call do not appear. Active and inactive are the calls of the source. Unless noted, calls come from the whole dose curve; as a rule, active = well fitted curve in the direction sought with a large enough effect in the repeat runs; inconclusive = weak or mixed curves; inactive = no such curve, though single readings can be large; an effect the other way counts as inactive or inconclusive.

Androgen receptor (Homo sapiens), sequence (P10275 whole entry, looked up): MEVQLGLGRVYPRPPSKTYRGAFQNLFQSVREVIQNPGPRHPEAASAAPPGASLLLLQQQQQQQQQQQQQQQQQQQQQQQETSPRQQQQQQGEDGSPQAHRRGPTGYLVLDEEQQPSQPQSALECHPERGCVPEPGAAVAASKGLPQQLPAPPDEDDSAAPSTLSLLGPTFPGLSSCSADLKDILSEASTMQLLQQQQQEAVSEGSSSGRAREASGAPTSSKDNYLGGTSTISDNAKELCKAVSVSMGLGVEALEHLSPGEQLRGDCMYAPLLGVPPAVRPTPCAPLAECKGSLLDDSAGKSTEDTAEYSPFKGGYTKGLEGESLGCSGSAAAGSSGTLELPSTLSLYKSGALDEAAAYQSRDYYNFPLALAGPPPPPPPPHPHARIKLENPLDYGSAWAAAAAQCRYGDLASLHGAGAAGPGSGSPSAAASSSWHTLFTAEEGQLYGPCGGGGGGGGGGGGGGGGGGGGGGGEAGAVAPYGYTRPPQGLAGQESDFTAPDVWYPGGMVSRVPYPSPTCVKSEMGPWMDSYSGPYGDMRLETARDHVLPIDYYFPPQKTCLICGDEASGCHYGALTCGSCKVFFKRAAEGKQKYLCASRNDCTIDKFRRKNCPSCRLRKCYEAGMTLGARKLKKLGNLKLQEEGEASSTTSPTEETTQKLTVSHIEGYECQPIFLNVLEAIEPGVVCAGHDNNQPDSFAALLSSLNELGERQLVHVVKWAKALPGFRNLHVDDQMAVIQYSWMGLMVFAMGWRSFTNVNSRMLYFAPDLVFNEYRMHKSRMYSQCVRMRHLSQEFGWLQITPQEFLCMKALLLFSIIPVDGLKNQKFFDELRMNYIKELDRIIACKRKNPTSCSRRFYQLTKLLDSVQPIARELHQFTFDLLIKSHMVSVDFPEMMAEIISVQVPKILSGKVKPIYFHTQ
Aromatase (Homo sapiens), sequence (P11511 whole entry, looked up): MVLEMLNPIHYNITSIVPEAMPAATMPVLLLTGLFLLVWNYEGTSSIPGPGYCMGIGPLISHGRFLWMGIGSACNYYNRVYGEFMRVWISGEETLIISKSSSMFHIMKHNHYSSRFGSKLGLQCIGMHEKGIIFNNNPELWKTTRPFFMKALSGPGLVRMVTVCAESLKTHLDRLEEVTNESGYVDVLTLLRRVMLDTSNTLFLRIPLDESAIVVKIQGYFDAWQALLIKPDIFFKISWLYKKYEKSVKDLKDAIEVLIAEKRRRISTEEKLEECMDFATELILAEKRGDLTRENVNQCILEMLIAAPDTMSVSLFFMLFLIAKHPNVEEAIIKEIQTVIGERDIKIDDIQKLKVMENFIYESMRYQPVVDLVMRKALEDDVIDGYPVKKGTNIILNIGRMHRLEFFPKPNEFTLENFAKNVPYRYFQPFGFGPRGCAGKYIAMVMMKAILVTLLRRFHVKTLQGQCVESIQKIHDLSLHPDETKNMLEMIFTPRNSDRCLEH
Estrogen receptor (Homo sapiens), sequence (P03372 whole entry, looked up): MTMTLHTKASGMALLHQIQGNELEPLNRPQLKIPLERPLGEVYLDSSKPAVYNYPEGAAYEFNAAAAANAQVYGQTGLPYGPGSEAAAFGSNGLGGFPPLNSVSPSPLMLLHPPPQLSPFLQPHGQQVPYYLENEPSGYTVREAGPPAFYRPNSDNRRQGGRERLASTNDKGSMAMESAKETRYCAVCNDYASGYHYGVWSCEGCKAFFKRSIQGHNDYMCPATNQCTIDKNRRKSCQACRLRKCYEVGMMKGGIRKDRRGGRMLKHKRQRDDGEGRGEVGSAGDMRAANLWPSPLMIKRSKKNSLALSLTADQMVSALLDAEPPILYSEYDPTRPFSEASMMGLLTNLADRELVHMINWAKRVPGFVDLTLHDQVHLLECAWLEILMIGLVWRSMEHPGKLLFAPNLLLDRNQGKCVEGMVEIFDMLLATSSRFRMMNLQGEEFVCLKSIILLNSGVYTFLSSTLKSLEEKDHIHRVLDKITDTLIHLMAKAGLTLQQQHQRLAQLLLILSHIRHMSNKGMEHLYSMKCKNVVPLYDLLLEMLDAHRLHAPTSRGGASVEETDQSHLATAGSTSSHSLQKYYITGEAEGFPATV

`C[C@@H](O)C(=O)O`: the call in experiment [1], in [5], in experiment [9], in experiment [10], in experiment [11] and in experiment [14] was inactive. Also, the call in the experiment with Aromatase (Homo sapiens) was inactive. Moreover, the Potency entry in [2], in experiment [3], in [4], in [6], in [7] and in experiment [8] was “inactive” throughout. In addition, the Potency result in experiment [12], in experiment [15] and in [16] was “inactive” in each case. The Potency in experiment [13] is 48 µM (active).
With `CCOCCOCC`, the compound was classed as inactive in experiment [1], in experiment [5], in experiment [9], in [10], in experiment [11] and in experiment [14]. In the experiment with Aromatase (Homo sapiens), the call was inactive. The Potency result in [2], in experiment [3], in experiment [4], in experiment [6], in experiment [7] and in experiment [8] was “inactive” in each case. Besides, the Potency result in experiment [12], in experiment [13], in experiment [15] and in [16] was “inactive” each time.
For the compound `CCCCOC(=O)C(C)O` (stereo unspecified), the call (in experiment [1]; in experiment [5]; in experiment [9]; in experiment [11]; in experiment [14]; in the experiment with Aromatase (Homo sapiens)) was inactive. Also, the Potency entry in [2], in [3], in experiment [4], in experiment [6], in experiment [7] and in experiment [8] was “inactive” in each case. Besides, the Potency result in experiment [12], in experiment [13], in experiment [15] and in [16] was “inactive” each time.
Take `O=C(O)[C@H](O)c1ccccc1`: the call in experiment [1], in experiment [5], in [9], in experiment [10], in experiment [11] and in experiment [14] was inactive. In addition, the compound was classed as inactive with Aromatase (Homo sapiens). For the same compound, the Potency entry in experiment [2], in experiment [3], in experiment [4], in experiment [6], in experiment [7] and in experiment [8] was “inactive” throughout. Moreover, the Potency entry in experiment [12], in experiment [15] and in experiment [16] was “inactive” each time.
Turning to `CC(=O)c1cc(C)oc1C`, the result in experiment [1], in experiment [5], in experiment [17], in [19], in [9] and in experiment [11] was inactive. Besides, in the experiment with Aromatase (Homo sapiens), the outcome was inactive. Besides, the Potency result in [2], in experiment [3], in experiment [4], in experiment [18], in [6] and in experiment [7] was “inactive” in each case. The Potency entry in [8], in [15] and in [16] was “inactive” throughout.
In the case of `CC1(C)Oc2ccc(C#N)cc2[C@@H](N2CCCC2=O)[C@@H]1O`, the outcome in experiment [1], in experiment [5], in experiment [9], in [10], in [11] and in experiment [14] was inactive. Moreover, the call with Aromatase (Homo sapiens) was inactive. Further, the Potency result in experiment [2], in experiment [3], in experiment [4], in [6], in experiment [7] and in [8] was “inactive” each time. Besides, the Potency entry in [12], in experiment [13], in experiment [15] and in [16] was “inactive” each time.
On to `CCCCOCCOC(=O)COc1ccc(Cl)cc1Cl`, for which the result in experiment [1], in experiment [5], in [9], in experiment [10], in experiment [11] and in [14] was inactive. Moreover, the outcome with Aromatase (Homo sapiens) was inactive. The Potency entry in experiment [2], in [3], in experiment [4], in [6], in experiment [7] and in experiment [8] was “inactive” each time. Moreover, the Potency result in experiment [12], in experiment [15] and in experiment [16] was “inactive” throughout.
For `COc1nc(N)nc2nc[nH]c12`, the call (in experiment [1]; in experiment [5]; in experiment [9]; in experiment [11]; in experiment [14]; with Aromatase (Homo sapiens)) was inactive. For the same compound, the Potency entry in [2], in experiment [3], in experiment [4], in [6], in experiment [7] and in experiment [8] was “inactive” in each case. The Potency entry in [12], in [13], in [15] and in experiment [16] was “inactive” throughout.
